Screens (PubChem BioAssay)
An excerpt weighted towards active compounds, which were near 18% of everything screened.
DT40 TDP1 CPT: DT40-hTDP1 cell growth loss with CPT. chicken DT40 Tdp1-/-;hTDP1 cells + 20 nM CPT, ATP luminescence, 48 h. Potency, µM (series often up to 46.2 µM), for the others: at the top dose activity change, negative = growth inhibition, usual class: inhibitors. hit rate 12% among 420,000. AID 686979; also: potency is read from the fitted curve at half-maximal effect; % is scaled to controls: 0 for no effect and ±100 for the full control effect; nearly all actives have a fitted effect of over 55% in size
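Cell growth measured by CellTiter-Glo luminescence after a minimum 48 h, 37 C compound exposure with 20 nM CPT in Tdp1-knockout DT40 cells stably expressing hTDP1, seeded 400/well; qHTS titration format.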
TDP1 block: TDP1 (human) enzyme inhibition; Q9NUW8; recombinant TDP1, AlphaScreen DNA substrate cleavage; Potency, µM (series often up to 130 µM), for inactives: at the top dose activity change, negative = inhibition, most hits filed as inhibitors; hit rate 0.28% among 350,000; also: potency is read from the fitted curve at half-maximal effect; % is scaled to controls: 0 for no effect and ±100 for the full control effect; nearly all actives have a fitted effect of over 40% in size
Target sequence (Q9NUW8 whole entry, looked up): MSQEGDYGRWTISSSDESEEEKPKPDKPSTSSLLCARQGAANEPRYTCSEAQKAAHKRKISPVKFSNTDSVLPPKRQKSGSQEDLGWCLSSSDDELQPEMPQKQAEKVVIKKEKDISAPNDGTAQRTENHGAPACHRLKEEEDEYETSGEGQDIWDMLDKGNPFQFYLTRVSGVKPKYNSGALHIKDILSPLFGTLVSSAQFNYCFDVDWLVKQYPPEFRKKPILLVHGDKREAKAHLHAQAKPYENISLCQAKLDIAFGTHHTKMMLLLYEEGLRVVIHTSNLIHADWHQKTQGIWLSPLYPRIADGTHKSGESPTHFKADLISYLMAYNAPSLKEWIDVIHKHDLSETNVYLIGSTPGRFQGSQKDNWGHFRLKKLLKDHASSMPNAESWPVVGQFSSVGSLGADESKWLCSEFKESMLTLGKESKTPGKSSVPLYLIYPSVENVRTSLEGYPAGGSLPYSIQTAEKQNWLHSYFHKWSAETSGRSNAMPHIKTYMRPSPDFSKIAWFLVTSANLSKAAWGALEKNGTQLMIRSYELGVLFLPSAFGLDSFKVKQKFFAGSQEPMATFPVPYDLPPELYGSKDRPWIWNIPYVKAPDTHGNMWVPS
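Here, a 5' biotin and 3' phosphotyrosine-FITC DNA oligonucleotide reports Tdp1 activity: intact substrate bridges AlphaScreen beads, while cleavage leaves a 3' phosphate and drops signal. All incubations at room temperature.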
TGFb inhibitor: blocks TGF-b signaling. HepG2 CAGA-GFP TGF-b/SMAD3 reporter, GFP fluorescence, 18 h; TGF-beta stimulated, 500 pg/mL final. Potency, µM (highest dose often 46.1 µM), inactives show at the highest dose activity, negative = inhibition, most hits filed as inhibitors. hit rate 1.2% among 410,000. AID 588855; also: potency is read from the fitted curve at half-maximal effect; % is scaled to controls: 0 for no effect and ±100 for the full control effect; nearly all actives have a fitted effect of over 65% in size
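HEPG2 CAGA-GFP, 1000 cells/well; 2 h settle, 37 C; cpd via pin tool; TGF-b 500 pg/mL final; 18 h, 37 C; GFP imaging ex488/em500-530; %Activity normalised to -TGF-b and +DMSO controls; CRC fit, curve class.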
HepG2 viability: HepG2 cytotoxicity, counter-screen for TGF-b inhibitors; hit rate 0.76% among 410,000; AID 588856; Potency, µM (series often up to 46.1 µM), for the others: at the top dose activity change, negative = cytotoxicity, usual class: cytotoxic; HepG2 CAGA-GFP viability, ATP luminescence, 18 h; also: potency is read from the fitted curve at half-maximal effect
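CellTiter-Glo luminescence gave cytotoxicity after 18 hours at 37 degrees C. The cells were HepG2 CAGA-GFP in 1% FBS DMEM, stimulated with 500 pg/mL TGF-beta after compound addition. %Activity was normalised to no-cell wells (complete cell-killing) and DMSO (no toxicity), and curves were fitted and classified.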
IL-1B inflam inh: inhibitors of inflammasome signaling (IL-1 beta secretion) | THP-1 LPS/ATP IL-1B secretion, AlphaLISA, 16 h; hits give low values | AID 743279 | activity change, % at 57.5 µM | hit rate 4.7% among 360,000; in the data active = activity change below about -50%; inconclusive = mostly about -30% to -49%; also: % is scaled to controls: 0 for no effect and ±100 for the full control effect
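THP-1 cells pretreated 1 hr with compounds (up to 57.5 uM final), then stimulated with LPS (250 ng/mL final) plus ATP (1.25 mM final); secreted IL-1B measured by AlphaLISA after 16 hr, decreased signal indicating inhibition.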
TDP1 cell noCPT: qHTS for Inhibitors of human tyrosyl-DNA phosphodiesterase 1 (TDP1): qHTS in cells in absence of CPT. Potency, µM (top dose mostly 46.2 µM), inactives show top-dose activity change, negative = growth inhibition, hits mostly inhibitors. hit rate 15% among 420,000. DT40 Tdp1-/- hTDP1 cells, no CPT, ATP luminescence, 48 h; also: potency is read from the fitted curve at half-maximal effect; % is scaled to controls: 0 for no effect and ±100 for the full control effect; nearly all actives have a fitted effect of over 55% in size
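Growth of hTDP1-complemented DT40 Tdp1-knockout cells is measured by ATP luminescence after at least 48 hr compound exposure at 37 °C, with DMSO substituting for the 20 nM CPT used in the parallel screen.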
An asterisk follows results filed as active; ? = inconclusive; . = no result shown; ! = not active in a repeat; [ ] = dose if it differs, or a comment. Unless noted, calls follow the shape of the dose curve; as a rule, active = well fitted curve in the direction sought with a large enough effect; inconclusive = small, poorly fitted or top-dose-only effect, or another doubt; inactive = no such curve, though single readings can be large; an effect the other way counts as inactive or inconclusive.

SMILES	DT40 TDP1 CPT	TDP1 block	TGFb inhibitor	HepG2 viability	IL-1B inflam inh	TDP1 cell noCPT
Cc1ccc(Cl)cc1N1CCN(C(=O)c2c(C)oc3ncnc(N4CCOCC4)c23)CC1	?	3.2%	?	-20.3%	.	?
CCCC(=O)N1CCN(c2ccc(NC(=O)c3cc4ccccc4o3)cc2Cl)CC1	3.26µM*	7.2%	-11.9%	-8.6%	-110.9*	3.66µM*
CCOc1ccc(NC(=O)Cn2c(=O)n(Cc3ccc(C(=O)NCc4ccc5c(c4)OCO5)cc3)c(=O)c3ccccc32)cc1	-19.6%	1.8%	-0.2%	-2.3%	.	-7.3%
CC1(C(=O)Nc2cccc3cccnc23)CCN1C(=O)Cc1ccc(Cl)cc1Cl (configuration not stated)	20.6µM*	.	?	-29.4%	-21.6	20.6µM*
CCCSc1nc2c(cnn2-c2ccccc2)c(=O)n1N	-2.0%	1.2%	-0.5%	-16.1%	-63.3*	?
O=C(Nc1nc(-c2cccs2)cs1)C1CC(=O)N(c2ccc3c(c2)OCCO3)C1 (configuration not stated)	?	4.1%	?	-34.8%	.	?
Cc1cc(C)c2oc(-c3cccc(NC(=O)COc4ccc([N+](=O)[O-])cc4)c3)nc2c1	-19.4%	5.8%	-19.4%	-0.3%	.	?
CCCc1nc(SC2CCCC2)c2c(=O)n(C)c(=O)n(C)c2n1	23.1µM*	5.4%	-24.7%	-17.9%	32.8	23.1µM*
CCc1nc2c(OCc3ccc(Cl)cc3)cccn2c1N(C=O)Cc1ccc(OC)cc1	20.6µM*	.	-19.1%	-1.5%	0.0	?
COc1cccc(NC(=O)CN(CCc2ccccc2)S(=O)(=O)c2ccc(Cl)cc2)c1	-3.9%	-8.4%[12.3 µM]	-29.6%	-42.2%	.	-0.7%
Cc1ccccc1NC(=O)Cc1nc(COC(=O)CSc2ccc(F)cc2)cs1	-23.0%	.	-6.7%	-30.5%	16.7	-9.1%
COc1c(C)cc(NS(=O)(=O)c2ccc3c(c2)OCCO3)cc1C	9.2µM*	7.1%	-16.2%	-28.2%	.	2.59µM*
COc1ccc(CCNC(=O)CCC(=O)N2CCOc3ccccc32)cc1OC	-26.2%	.	3.9%	-14.5%	-15.8	-27.1%
COc1ccc(Cn2c(CNS(=O)(=O)c3ccc(C)c(C)c3)nc3cccnc32)cc1	-25.9%	4.4%	?	-11.8%	.	-24.6%
CCOc1ccc(NC(c2ccc(Cl)cc2)c2nnc(-c3cccc(F)c3)o2)cc1 (configuration not stated)	?	5.0%	16.6%	1.6%	.	-28.2%
COc1ccc(S(=O)(=O)NCC(c2ccco2)N2CCN(c3ccccc3F)CC2)cc1OC (configuration not stated)	?	5.2%	0.0%	-1.9%	.	?
COc1ccc(C[C@H]2COC(=O)[C@@H]2Cc2ccc(OC3OC(CO)C(O)C(O)C3O)c(OC)c2)cc1OC (some centres not stated)	?	-2.7%	-0.6%	-12.9%	37.6	20.6µM*
CCCCn1c(-c2ccc(Br)cc2F)nc2c1c(=O)[nH]c(=O)n2CC(C)C	20.6µM*	.	?	-57.2%	-68.4*	23.1µM*
CCOC(=O)[C@H]1[C@H]2COc3ccc(Cl)cc3[C@@H]2N2C(=O)CN(Cc3ccc(Cl)cc3)C(=O)[C@@]12C	?	0.4%	?	-1.2%	-17.8	16.4µM*
C[c-]1[c-](C)[c-](C)[c-](C)[c-]1C.[Fe].c1cc2nccc(N3CCCC3)[c-]2c1 (configuration not stated)	8.2µM*!	7.94µM*!	?	-59.1%	0.0	6.51µM*
COc1cccc(C=NN(C)c2c([N+](=O)[O-])cc(C(F)(F)F)cc2[N+](=O)[O-])c1O	?	.	?	-39.9%	?	?
CC(=O)N1CCN(c2ccc(NC(=O)c3ccco3)cc2Cl)CC1	-3.1%	4.6%	7.1%	-8.4%	-3.6	4.7%
CN(Cc1ccc(OCC(O)CN2CCCCC2)cc1)Cc1ccnc2ccccc12 (configuration not stated)	9.2µM*	.	?	-42.2%	-14.6	4.61µM*
O=C(/C=C/c1ccc(OC2CSC2)cc1)c1ccccc1	18.4µM*	5.9%	?	6.31µM*	-10.8	18.4µM*
CC1=C(C)/C(=N\OS(=O)(=O)c2ccc(C)cc2)C=CC1=O	0.581µM*	10.6%	2.82µM*	3.98µM*	-102.8*	0.651µM*
SMILES	DT40 TDP1 CPT	TDP1 block	TGFb inhibitor	HepG2 viability	IL-1B inflam inh	TDP1 cell noCPT
Cc1ccsc1/C=N/NC(=O)c1nnn(-c2nonc2N)c1-c1ccccc1	-23.6%	.	-3.8%	6.1%	-91.9*	-4.2%
COC(=O)C(C)N1C(=O)S/C(=C\c2ccc(-c3ccc(C(=O)O)cc3C)o2)C1=O (configuration not stated)	?	.	1.0%	-2.2%	-1.0	?
O=c1c(Cl)c(Cl)cnn1Cc1nnc(-c2ccc(Cl)cc2)o1	0.82µM*	4.6%	12.6µM*	11.2µM*	-100.7*	0.92µM*
Cc1ccc(S(=O)(=O)N(C)C)cc1-n1c(SCC(=O)N(C)C)nc2ccccc2c1=O	-2.7%	0.0%	3.0%	2.8%	-5.0	-28.2%
CCCSCCCNC(=O)Cn1c(=O)c2cccn2c2ccccc21	-13.0%	.	-6.2%	-23.2%	-2.7	-25.2%
CN(C)c1ccc(NC(=S)c2ccccn2)cc1	4.61µM*	8.1%	?	-46.5%	-4.6	5.17µM*
COc1ccc2c(c1)C(=O)[C@@H](OC(=O)Nc1ccc(C)c(Br)c1)[C@H](c1ccc(OC)c(Br)c1)O2	.	10.0%	.	.	.	.
O=C1c2ccccc2C(Nc2ccc3c(c2)OCCO3)N1c1ccc(Cl)cn1 (configuration not stated)	?	7.8%	4.2%	-21.5%	18.6	16.4µM*
Cc1cccc(Nc2nnc(SCC3CCCCO3)s2)c1 (configuration not stated)	23.1µM*	5.3%	-9.9%	-60.4%	-4.9	?
CC1CCC(NC(=O)c2ccc(-n3cncn3)c([N+](=O)[O-])c2)CC1 (configuration not stated)	11.4%	-6.0%	?	-33.9%	11.8	-106.9%
COc1cccc(C2CC(=O)Nc3c2c(=O)nc2c(C)cccn32)c1OC (configuration not stated)	-3.1%	9.3%	-0.4%	3.0%	.	-8.1%
CC(=O)CCc1ccc(Oc2nc(-c3cccnc3)nc3ccccc23)cc1	?	1.2%	-21.6%	-16.8%	?	?
C/C(Cn1nnc([N+](=O)[O-])n1)=N\NC(=O)c1ccc(Cl)c(Cl)c1	18.4µM*	7.1%	10µM*	14.1µM*	0.8	16.4µM*
